PNC inhibitor: blocks assembly of the perinucleolar compartment | PC3M PTB-GFP, PNC prevalence imaging, 16 h; stronger effect = lower value | activity change (PNC), negative = inhibition, % at 10 µM | 140,000 tested, 3.1% active | AID 2417;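 active = readout at or below -70, meaning at least 70% loss of cells showing the perinucleolar compartment, a nuclear body marking cancer cells; inconclusive = readout between -30 and a set limit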;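 also: plate controls were DMSO wells for no effect and camptothecin positive control wells for full effect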
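Compounds are pinned in duplicate onto adhered PC3M cells stably expressing GFP-tagged PTB and incubated 16 h at 37 C. Cells are then fixed, nuclei stained with Hoechst, and PNC-positive cells counted.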
ALOX12 inhib: 12-hLO (ALOX12) enzyme inhibition; Potency, µM (top dose mostly 57.1 µM), without a hit: at the top dose activity change, negative = inhibition, hits mostly inhibitors; AID 1452; P18054; purified 12-hLO, xylenol orange hydroperoxide absorbance; 150,000 tested, 0.12% active; active = well fitted inhibition curve with a large enough effect; inconclusive = small, poorly fitted or top-dose-only effect; also: potency is read from the fitted curve at half-maximal effect; nearly all actives have a fitted effect of over 55% in size
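150 nM 12hLO, 25 mM Hepes pH 7.0 + 0.01% Triton X-100; cpd preinc 15 min RT; 40 uM arachidonic acid, 30 min RT; Fe-XO 30 min; A573/A405 ratio as read-out.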
HPGD block: inhibitors of human 15-hydroxyprostaglandin dehydrogenase (HPGD). 150,000 tested, 4.3% active. AID 894. P15428. Potency, µM, for the others: top-dose activity change, negative = inhibition, actives largely listed as inhibitors. purified HPGD, NADH fluorescence kinetic, PGE2 substrate; also: potency is read from the fitted curve at half-maximal effect
Target sequence (P15428 whole entry, looked up): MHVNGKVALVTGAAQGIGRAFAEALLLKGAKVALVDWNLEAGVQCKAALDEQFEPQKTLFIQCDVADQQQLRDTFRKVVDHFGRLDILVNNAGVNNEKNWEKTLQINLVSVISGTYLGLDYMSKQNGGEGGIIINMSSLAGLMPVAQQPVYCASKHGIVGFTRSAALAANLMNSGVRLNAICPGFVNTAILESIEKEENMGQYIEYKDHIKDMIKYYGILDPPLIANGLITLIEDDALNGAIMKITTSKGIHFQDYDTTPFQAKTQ
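20 nM HPGD preincubated 15 min at room temperature with compound in 50 mM Tris-HCl pH 8, 0.01% Tween 20. Started with 1 mM NAD+ and 30 uM prostaglandin E2; NADH fluorescence (360/450 nm) read 5 times over 30-s intervals, last minus first.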
ALDH1A1 inh: inhibitors of human aldehyde dehydrogenase 1A1; Potency, µM (titrated, usually from 75.3 µM), inactives show top-dose activity, negative = inhibition, hits mostly inhibitors; P00352; Purified ALDH1A1, NADH fluorescence, propionaldehyde substrate; 220,000 tested, 7.3% active;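 also: potency is read from the fitted curve at half-maximal effect; plate controls were no enzyme wells and a reference inhibitor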
Target sequence (P00352 whole entry, looked up): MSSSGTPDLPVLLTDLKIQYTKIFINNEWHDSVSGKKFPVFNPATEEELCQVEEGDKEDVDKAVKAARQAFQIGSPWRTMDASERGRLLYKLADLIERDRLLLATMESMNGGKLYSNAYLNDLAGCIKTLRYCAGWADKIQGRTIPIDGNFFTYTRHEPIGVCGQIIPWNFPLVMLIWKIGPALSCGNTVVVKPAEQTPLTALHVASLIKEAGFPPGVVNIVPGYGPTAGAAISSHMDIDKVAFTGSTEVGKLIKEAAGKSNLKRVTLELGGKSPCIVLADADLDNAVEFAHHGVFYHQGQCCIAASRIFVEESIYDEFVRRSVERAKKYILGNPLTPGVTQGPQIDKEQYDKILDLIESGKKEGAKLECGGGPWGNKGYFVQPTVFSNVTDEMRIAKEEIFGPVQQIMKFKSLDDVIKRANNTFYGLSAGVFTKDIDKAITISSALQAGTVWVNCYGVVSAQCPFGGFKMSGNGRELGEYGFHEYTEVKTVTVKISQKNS
Lamin A splicing: changes lamin A minigene splicing in HeLa cells | HeLa LMNA splicing GFP/RFP minigene ratio, 48 h | Potency, µM (highest dose often 46.1 µM), inactives show at the top dose ratio change, negative = inhibition, hits mostly inhibitors | 200,000 tested, 0.01% active | AID 1487; active = well fitted inhibition curve with a large enough effect in the signal ratio, with a control signal flat, not every such curve was filed as active; inconclusive = small, poorly fitted or top-dose-only effect, or effect the other way, or a change in a side signal; the % refers to the signal ratio; also: potency is read from the fitted curve at half-maximal effect
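S3 HeLa stable clones carrying a lamin A-EGFP splicing minigene plus DsRed2 were seeded at 600 cells/well in Opti-MEM with 2% FBS, pin-dosed and incubated 48 h at 37°C. Acumen cytometry (488 nm) gave the GFP/RFP total-intensity ratio.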
Starred values were filed as active, the others as inactive; ? = inconclusive; · = no result given; ! = a repeat was not active; [ ] = remark or other dose. Shown are actives, neighbours in structure and some others; about 10% of the full set was active somewhere. Unless noted, calls follow the shape of the dose curve; as a rule, active = well fitted inhibition curve with a large enough effect (not every such curve was filed as active); inconclusive = small, poorly fitted or top-dose-only effect, or another doubt; inactive = no such curve, though single readings can be large or run the other way. Unless noted, % is scaled to controls: 0 for no effect and ±100 for the full control effect.

SMILES	PNC inhibitor	ALOX12 inhib	HPGD block	ALDH1A1 inh	Lamin A splicing
CCOc1ccc(CNC(=O)c2ccc3c(c2)nc2n3CCC(C)C2)cc1OC (configuration not stated)	·	·	·	·	16.0%[46 µM]
CCOC(=O)c1c(NC(=O)C2=C(C)NC(=S)NC2c2ccc(F)cc2F)sc(C)c1C (configuration not stated)	?	?	-20.9%	11.2µM*	?
CCC(C)n1c(-c2cccc(S(=O)(=O)N(CC)CC)c2)n[nH]c1=S (configuration not stated)	·	·	·	12.6µM*	·
COc1c(O)cc2c(c1O)C1OC(CO)C(O)[C@H](O)[C@H]1OC2=O (some centres not stated)	·	0.0%	-12.3%	3.9%	-3.3%
CCN(Cc1ccccc1)S(=O)(=O)c1ccc(N2CCCCS2(=O)=O)cc1	·	·	·	·	14.7%[46 µM]
CCOC(=O)c1c(C)[nH]c(C(=O)/C(C#N)=C/c2ccc(OCC)cc2)c1C	?	-4.1%	-16.3%	3.16µM*	-23.4%
CCn1c(SCc2nc3sc(C(=O)O)c(C)c3c(=O)[nH]2)nnc1-c1ccc(Cl)cc1	·	·	·	14.1µM*	-11.2%[46 µM]
CCOC(=O)C1(CCCc2ccccc2)CCN(C(=O)C(C)n2cncn2)CC1 (configuration not stated)	·	·	·	7.08µM*	?
COc1ccc(OC)c(S(=O)(=O)Nc2cccc(-c3ccc(N4CCCCC4)nn3)c2)c1	·	·	·	·	11.6%[46 µM]
Cc1csc2ncc(C(=O)Nc3ccon3)c(=O)n12	350.8	4.4%	?	?	-6.7%
CCN1C(=O)[C@H]2[C@H]3[C@H](O)[C@H](O)C/C(=N/OC[C@@H](O)COCc4ccco4)[C@@H]3CC[C@@H]2C1=O	·	·	·	4.9%[13.5 µM]	·
CCn1ncc([N+](=O)[O-])c1C(=O)Nc1ccc(C(=O)N2CCCCC2)cc1	14.5	-1.0%	2.24µM*	?	?
O=C(OCc1ccco1)c1ccc2c(c1)N(Cc1cccc(F)c1)C(=O)c1ccccc1S2	·	·	·	·	-13.8%[46 µM]
Cc1ccc(C(C2=C(O)CC(C)(C)CC2=O)C2C(=O)CC(C)(C)CC2=O)s1 (configuration not stated)	-12.5	-14.7%	3.16µM*	8.91µM*	8.3%
COC(=O)C(CC(=O)c1ccc(Br)cc1)n1ccnc1 (configuration not stated)	-8.3	?	2.51µM*	0.447µM*	?
COc1ccc(C(=O)NCc2nnnn2-c2ccc(C)c(C)c2)cc1	·	·	·	·	-6.2%[46 µM]
OCCO	·	-3.6%	-18.6%	1.3%	·
O=[N+]([O-])c1ccccc1/C=C/C=N/n1c(-c2ccco2)n[nH]c1=S	·	·	·	-6.7%	·
CCCc1nn2c(=O)cc(COC(=O)c3ccccc3NC(=O)COc3ccccc3F)nc2s1	·	·	·	·	12.9%[46 µM]
CCc1ccc(S(=O)(=O)Nc2ccc(O)c(C(=O)O)c2)cc1	·	-7.4%	-9.4%	?	·
O=C(NC1CC1)C1CCCN1S(=O)(=O)c1ccc2ccccc2c1 (configuration not stated)	11.5	7.7%	-7.7%	-5.5%	-12.0%
CCCCCNC(=O)c1c[nH]c2ccc(S(=O)(=O)N3CCC4(CC3)OCCO4)cc2c1=O	-113.4*	-1.4%	?	-13.6%	-6.7%
CCCn1c(=O)c2[nH]c(-c3ccc(OCC(=O)Nc4ccc(C#N)cc4)cc3)nc2n(CCC)c1=O	·	-4.5%	-15.6%	-3.0%	?
COCc1cc(C)nc(Nc2ccc(C)c(C)c2)c1C#N	-5.9	-4.2%	·	28.2µM*	-8.8%
O=C(CCCOc1ccc(Cl)cc1Cl)NCC1CCCO1 (configuration not stated)	-8.9	0.4%	11.2µM*	?	-9.9%
SMILES	PNC inhibitor	ALOX12 inhib	HPGD block	ALDH1A1 inh	Lamin A splicing
CC(C)(C)n1cnc(C(N)=O)c1N	-7.9	-3.0%	0.9%	10µM*	?
COc1ccc2[nH]c(=O)c(CN(C(=O)c3ccccn3)c3ccccc3)cc2c1	-92.0*	-1.2%	?	?	-0.5%
COc1ccc(CCNC(=O)c2ccc(CSc3ccccc3)o2)cc1	·	·	·	3.55µM*	?
CO[C@@H]1COC(=O)C/C=C\[C@@H](C)[C@H](OC)COC(=O)C/C=C\[C@H]1C	·	·	·	10.9%[13.5 µM]	·
CC1CCN(S(=O)(=O)c2ccc(Oc3ccc([N+](=O)[O-])cc3)cc2)CC1	54.9	0.1%	-0.3%	-2.8%	3.8%
Cc1nc(-c2ccc3c(c2)OCCCO3)cs1	·	·	·	25.1µM*	·
Cn1cccc1C(C#N)c1cccc(F)c1C#N (configuration not stated)	·	·	·	25.1µM*	-27.1%[46 µM]
CC1Cc2ccccc2N1C(=O)CNc1ccccc1N1CCCCC1 (configuration not stated)	·	·	·	12.6µM*	·
CCC(C)c1ccccc1O (configuration not stated)	·	-3.2%	-12.2%	2.7%	·
O=C1CC(SCCc2nc3ccccc3[nH]2)C(=O)N1c1ccc(Cl)cc1 (configuration not stated)	7.1	-4.1%	-4.6%	?	-0.2%
O=C(Nc1nncs1)c1c(F)c(F)c(F)c(F)c1F	?	-1.2%	22.4µM*	17.8µM*	-28.8%
CN1CCN(C2=C(Cl)C(=O)N(CCc3ccccc3)C2=O)CC1	1.6	-1.0%	-11.8%	?	-11.7%
N#Cc1c(-c2ccccc2)nc(SCC(=O)N(c2ccccc2)c2ccccc2)[nH]c1=O	-26.7	-0.8%	28.2µM*	12.6µM*	-11.7%
CC(C)c1ccc(C2NC(=S)NC3=C2C(=O)CC(C)(C)C3)cc1 (configuration not stated)	3.7	-3.6%	-10.9%	2µM*	?
COc1ccc2c(c1)/C(=N/N1C(=O)c3ccccc3C1=O)C(=O)N2	·	·	·	?	2.5%[46 µM]
CCOc1ccc(CC(=O)NNC(=S)Nc2ccccc2)cc1Br	65.3	-9.6%	-14.6%	31.6µM*	-11.1%
O=S1(=O)C=C(Sc2nnc(-c3ccccc3)o2)c2ccccc21	?	-12.3%	14.1µM*	22.4µM*	?
O=S1(=O)C=C(Oc2ccc(F)cc2)c2ccccc21	13.8	-15.8%	-15.4%	?	-18.7%
O=C1c2ccccc2C(=O)N1CCCCSc1nc2ccccc2o1	0.2	-3.5%	25.1µM*	?	4.6%
Cn1sc(NC(=O)c2ccc(Cl)cc2)nc1=O	-8.3	4.8%	?	22.4µM*	11.6%
O=C(CCc1ccc(S(=O)(=O)NCc2ccccc2)cc1)NCC1CCCO1 (configuration not stated)	-106.0*	0.0%	-6.0%	-0.6%	2.0%
O=C(O)CCn1nnc(-c2cccs2)n1	-104.8*	3.5%	0.1%	16.7%	-6.9%
O=C(O)c1cccc(N2C(=O)/C(=C/c3ccc(SCc4ccc(Cl)cc4)o3)SC2=S)c1	·	·	·	25.1µM*	?
COC(=O)C1=C(C)NC(C)=C(C(=O)OCCN(C)Cc2ccccc2)[C@@H]1c1cccc([N+](=O)[O-])c1	·	-5.4%	·	·	·
CCCNC(=O)Cn1nc(-c2ccc(C)c(C)c2)c2cnc3ccc(F)cc3c21	·	·	·	·	-18.5%[46 µM]
O=C1c2ccccc2C(O)(c2ncc[nH]2)N1CCc1ccccc1 (configuration not stated)	7.9	-2.2%	-9.7%	14.1µM*	-10.0%
